PMP22 txn: modulators of PMP22 gene transcription in S16 Schwann cells; S16 Pmp22-F2sN Schwann cells, FLuc/NLuc coincidence luminescence, 24 h; Potency, µM (titrated, usually from 57.5 µM), for the others: at the highest dose activity change, negative = inhibition, usual class: inhibitors; 43,000 compounds, 2% hits; AID 1508649; active = clear falling dose curves in both reporters; inconclusive = both reporters move, but less clearly or upward; inactive = either reporter flat; the % is the NLuc reporter signal; note: potency is the fitted concentration of half-maximal effect; % is set by controls: 0 for no effect and ±100 for the full control effect
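qHTS, 1536-well. Cells seeded, compounds added by pin tool, 24 h 37C. Nano-Glo reagent 1 (lysis/FLuc), 10 min RT, read; Stop&Glo, 10 min RT, read NLuc.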
p53null 39C tox: p53 null cell cytotoxicity, nonpermissive temperature; H1299 p53-null (neo) cells, 39C, ATPlite viability, 24 h; 55,000 compounds, 0.97% hits; Potency, µM (doses to about 46.1 µM), without a hit: top-dose activity, negative = cell killing, actives largely listed as cytotoxic; AID 904;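 note: potency is the fitted concentration of half-maximal effect; 0% = DMSO only and -100% = full killing by 100 µM tamoxifen; nearly all actives have a fitted effect of over 50% in size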
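ATP-luminescence viability readout (ATPlite, 20 min RT) after 24 hr compound treatment at 39C of H1299-neo or H1299-p53A138V cells; titration up to 46 uM; normalized to DMSO and 100 uM tamoxifen; Hill-fit AC50.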
OvCa metastasis: ovarian cancer metastasis inhibition, 3D TME model. SKOV3ip1-GFP adhesion/invasion on 3D omental model, fluorescence. Potency, µM (top dose mostly 45.8 µM), for the others: at the highest dose activity change, negative = inhibition, usual class: inhibitors. 46,000 compounds, 0.1% hits;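 note: potency is the fitted concentration of half-maximal effect; plate controls were DMSO wells for no effect and tomatine positive control wells for full effect; nearly all actives have a fitted effect of over 65% in size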
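Adhesion/invasion was scored as fixed GFP-labeled SKOV3ip1 cell counts (488/509 nm), normalized to DMSO and tomatine controls. Cancer cells in serum-free medium, with four compound doses (0.36-46 umol/L), sat 2 hr at RT then 16 hr at 37 C on a 48 hr fibroblast/mesothelial/ECM culture.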
mTORC1 inh: reduces mTORC1 signaling in Tsc2 and p53 null MEF cells; 44,000 compounds, 0.78% hits; Tsc2-/- p53-/- MEF, phospho-rpS6 immunofluorescence/PI, 24 h; Potency, µM (titrated, usually from 38.3 µM), for inactives: at the top dose activity change, negative = inhibition, actives largely listed as inhibitors;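 note: potency is the fitted concentration of half-maximal effect; plate controls were DMSO for no effect and rapamycin for full effect; nearly all actives have a fitted effect of over 50% in size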
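Tsc2-/-, p53-/- MEFs (empty-vector stable line) in DMEM + 10% FBS were treated with compounds 24 h at 37 degree Celsius, fixed, and immunostained for phospho-rpS6 (Alexa-488) with propidium iodide counterstain. Laser-scanning cytometry gave % positive cells, normalized against 7.5 nM rapamycin and DMSO.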
S16 viability: S16 Schwann cell cytotoxicity | Potency, µM (series often up to 57.5 µM), inactives show at the top dose activity change, negative = cytotoxicity, actives largely listed as cytotoxic | S16 Pmp22-F2sN Schwann cells viability, CellTiter-Glo, 24 h | 43,000 compounds, 0.48% hits; note: potency is the fitted concentration of half-maximal effect; % is set by controls: 0 for no effect and ±100 for the full control effect; nearly all actives have a fitted effect of over 65% in size
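Seed 500-1,000 S16 Pmp22-F2sN cells per well in phenol-red-free DMEM with 10% heat-inactivated FBS; pin-add 23 nL compound; incubate 24 h at 37C; add CellTiter-Glo, wait 15 min protected from light; read luminescence.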
p53null 32C tox: kills p53 null cells at the permissive temperature; Potency, µM (doses to about 46.1 µM), for the others: at the top dose activity change, negative = cytotoxicity, usual class: cytotoxic; AID 903; H1299-neo p53 null cells, ATP luminescence, 24 h, 32C; 55,000 compounds, 0.62% hits;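 note: potency is the fitted concentration of half-maximal effect; 0% = DMSO only and -100% = full killing by 100 µM tamoxifen; nearly all actives have a fitted effect of over 55% in size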
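ATP-content luminescence in p53-null H1299-neo cells after 24 h compound exposure (up to 46 uM) at 32C permissive temperature; 0% and 100% killing set by DMSO and 100 uM tamoxifen; Hill-equation AC50.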
NLuc saturating: counter-screen for PMP22 expression modulators: NanoLuc inhibition, saturating substrate. Potency, µM (series often up to 57.5 µM), without a hit: at the highest dose activity change, negative = inhibition, usual class: inhibitors. 690 compounds, 4% hits. shares compounds with PMP22 txn. Secreted NLuc enzyme (filtered S16 cell medium), Nano-Glo luminescence; note: potency is the fitted concentration of half-maximal effect; % is set by controls: 0 for no effect and ±100 for the full control effect
NLuc Km counter: NanoLuc inhibition at Km substrate, PMP22 artifact check; shares compounds with PMP22 txn; secreted NLuc enzyme, coelenterazine luminescence, Km conditions; Potency, µM (top dose mostly 57.5 µM), without a hit: at the highest dose activity change, negative = inhibition, most hits filed as inhibitors; 690 compounds, 5% hits; note: potency is the fitted concentration of half-maximal effect; % is set by controls: 0 for no effect and ±100 for the full control effect
FLuc ctr PMP22: firefly luciferase enzyme inhibition artifact for PMP22 screen; 690 tested, under 10 active; shares compounds with PMP22 txn; Potency, µM (highest dose often 57.5 µM), for the others: at the top dose activity, negative = inhibition, hits mostly inhibitors; purified P. pyralis FLuc, luminescence, 10 min; note: % of control where 0% means no effect
Target sequence (P08659 whole entry, looked up): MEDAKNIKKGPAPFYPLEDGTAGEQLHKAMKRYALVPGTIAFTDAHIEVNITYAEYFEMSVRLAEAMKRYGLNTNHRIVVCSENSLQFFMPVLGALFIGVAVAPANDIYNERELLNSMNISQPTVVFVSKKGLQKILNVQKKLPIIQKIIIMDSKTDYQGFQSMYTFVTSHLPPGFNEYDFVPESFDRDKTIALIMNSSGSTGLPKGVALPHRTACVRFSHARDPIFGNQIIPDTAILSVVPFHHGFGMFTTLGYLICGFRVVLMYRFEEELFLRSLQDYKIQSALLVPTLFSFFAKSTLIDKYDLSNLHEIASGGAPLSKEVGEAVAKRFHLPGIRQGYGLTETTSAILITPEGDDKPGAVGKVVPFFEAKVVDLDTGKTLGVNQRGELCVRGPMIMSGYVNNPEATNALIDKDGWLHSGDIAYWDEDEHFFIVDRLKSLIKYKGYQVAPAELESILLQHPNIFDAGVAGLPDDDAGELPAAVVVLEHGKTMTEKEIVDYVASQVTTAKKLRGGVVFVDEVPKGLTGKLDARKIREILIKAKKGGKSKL
S16 viab conf: confirmation of cytotoxicity in S16 Pmp22-F2sN Schwann cells (luciferase reporters placed in the Pmp22 gene). 690 compounds, 7% hits. Potency, µM (titrated, usually from 57.5 µM), without a hit: at the top dose activity change, negative = viability loss, most hits filed as cytotoxic. shares compounds with PMP22 txn. S16 Schwann cells viability, CellTiter-Glo ATP luminescence, 24 h; note: potency is the fitted concentration of half-maximal effect; % is set by controls: 0 for no effect and ±100 for the full control effect
PMP22 txn cnf: confirmation of modulators of PMP22 gene transcription in S16 cells; shares compounds with PMP22 txn; S16 Schwann cells Pmp22-F2sN, dual luciferase, 24 h; Potency, µM (titrated, usually from 57.5 µM), for the others: at the highest dose activity change, negative = inhibition, most hits filed as inhibitors; 690 compounds, 22% hits; AID 1508646; active = clear falling dose curves in both reporters; inconclusive = both reporters move, but less clearly or upward; inactive = either reporter flat; the % is the FLuc reporter signal; note: potency is the fitted concentration of half-maximal effect
An asterisk follows results filed as active; i = inactive; ? = inconclusive; · = not tested or not shown. Rows were chosen to be rich in hits. Some 3% of all compounds tested hit in one or more screens of this group. Unless noted, calls come from the whole dose curve; as a rule, active = well fitted curve in the direction sought with a large enough effect; inconclusive = small, poorly fitted or top-dose-only effect, or another doubt; inactive = no such curve, though single readings can be large; an effect the other way counts as inactive or inconclusive.

SMILES	PMP22 txn	p53null 39C tox	OvCa metastasis	mTORC1 inh	S16 viability	p53null 32C tox	others
Cc1nc2c(=O)n(C)c(=O)nc-2n(C)n1	·	3.2µM*	·	·	·	1.3µM*
COC(=O)C1CN(C#N)N(c2ccc(Cl)cc2)C12c1ccccc1-c1ccccc12 (stereo not drawn)	·	?	·	·	·	8.9µM*
Cc1ccc(NC(=O)CSc2nc(-c3ccco3)cc(C(F)(F)F)n2)c(C)c1	?	?	?	0.83µM*	?	23%
Cc1oc(-c2cccc(Cl)c2)nc1CN1CCC(C(=O)NCCCN2CCN(c3cccc(Cl)c3)CC2)CC1	12µM*	?	1%	0%	?	-5%	NLuc saturating=?;NLuc Km counter=?;FLuc ctr PMP22=4%;S16 viab conf=27µM*;PMP22 txn cnf=?
O=C(OCc1cc(=O)n2nc(C3CC3)sc2n1)c1ccc(NC(=O)c2ccccc2Cl)cc1	?	-10%	-3%	5%	6%	?
COc1ccc(N2CCN(C(=O)C3CCCN(S(=O)(=O)c4ccc5c(c4)CCCN5C(C)=O)C3)CC2)cc1 (stereo not drawn)	14µM*	-11%	i	7.4µM*	?	2%
CCn1nc(-c2ccccc2)nc2c(=O)n(C)c(=O)nc1-2	·	18%	·	·	·	3.5µM*
COCC1(CO)C(=O)C2CCN1CC2 (stereo not drawn)	·	·	-7%	·	·	·
O=C(Nc1nc2ccccc2s1)c1cccn(Cc2ccccc2)c1=O	-17%	8%	i	-2%	14%	?
Cc1ccc(S(=O)(=O)c2nnn3c2nc(N2CCC(C(N)=O)CC2)c2cc(Cl)ccc23)cc1C	16µM*	?	-21%	1%	?	11%
COc1cccc2c1[C@]13CCN(CC4CC4)[C@H](C2)[C@]1(OC)CCC(=O)C3	·	·	0%	·	·	·
C[C@](O)(COc1ccc(C#N)cc1)C(=O)Nc1ccc(C#N)c(C(F)(F)F)c1	·	·	-8%	·	·	·
CO[C@H]1CCC(O[C@H]2C[C@H]([C@]3(C)CC[C@]4(C[C@H](O)[C@@H](C)[C@@H]([C@@H](C)C=C(C)C(=O)[C@H](C)C[C@H](C)C(=O)O)O4)O3)O[C@]3(O[C@@H]([C@H]4O[C@@](O)(CO)[C@H](C)C[C@H]4C)C[C@H]3C)[C@H]2C)O[C@H]1C (stereo partly drawn)	·	·	-19%	·	·	·
Cc1ccccc1Cn1cccc(C(=O)Nc2nc3ccccc3s2)c1=O	-13%	14%	i	0%	0%	10µM*
C=C[C@@H]1CN2CCC1C[C@H]2[C@H](O)c1ccnc2ccccc12 (stereo partly drawn)	·	·	8%	·	·	·
CC(C)N[C@@H]1CCn2c(=O)[nH]c3cccc(c32)[C@@H]1O	·	·	5%	·	·	·
COc1ccc2nc(NC(=O)c3nc(S(=O)(=O)Cc4cccc(C)c4)ncc3Cl)sc2c1	6.2µM*	?	?	6.6µM*	10µM*	-27%
CCOC(=O)c1c(C(C#N)=CN)c2ccc(Cl)c(Cl)c2n1C	·	·	-22%	·	·	·
COc1ccc(CNC(=O)Cn2c(SCC(=O)Nc3ccc(C)c(C)c3)nc3ccccc32)cc1	?	?	?	16µM*	-29%	?
O=C(Nc1ccc(Cl)c(C(F)(F)F)c1)c1ccc2c(c1)CCN2S(=O)(=O)c1ccccc1	?	-2%	i	8.3µM*	22µM*	16%
CCOc1ccc(/C=C/c2nc(C#N)c(NCc3ccccc3)o2)cc1	?	?	i	?	-19%	-15%	NLuc saturating=-2%;NLuc Km counter=-1%;FLuc ctr PMP22=-3%;S16 viab conf=11%;PMP22 txn cnf=-18%
CCOC(=O)Nc1ccc(NCc2ccc(F)cc2)cc1N	·	·	-7%	·	·	·
O=C(c1ccccc1)c1ccc2nc(N3CCN(c4ccc(F)cc4)CC3)c3nncn3c2c1	?	-20%	7%	4.1µM*	16%	5%
C[C@@H]1[C@@H](CC(C[C@H]2O[C@@H]3O[C@]4(C)CC[C@@H]5[C@H](C)CC[C@@H]([C@H]2C)[C@@]35OO4)C[S+](=O)([O-])c2ccc(COC(=O)N(C)C)cc2)O[C@@H]2O[C@]3(C)CC[C@H]4[C@H](C)CC[C@@H]1[C@@]24OO3 (stereo partly drawn)	·	·	-5%	·	·	·
Cc1ccc(NC(=O)N(Cc2ccc3c(c2)OCO3)C2CCN(Cc3ccccc3)CC2)cc1C	14µM*	-24%	?	?	?	-5%	NLuc saturating=-12%;NLuc Km counter=?;FLuc ctr PMP22=-2%;S16 viab conf=?;PMP22 txn cnf=?
Cc1nn2c(=O)cc(COC(=O)c3ccccc3NC(=O)c3cccs3)nc2s1	7.1µM*	?	11%	0%	-8%	-2%	NLuc saturating=-4%;NLuc Km counter=2%;FLuc ctr PMP22=-3%;S16 viab conf=9%;PMP22 txn cnf=32%

Source: PubChem BioAssay (National Center for Advancing Translational Sciences (NCATS))
